From PubChem BioAssay (Tox21)
Activity calls are given as the source filed them. The call rests on the fitted dose curve; in most records, active means well fitted activation curve with a large enough effect in the repeat runs; inconclusive means weak or mixed curves; inactive means flat fitted curve, though single readings scatter.

Experiment: A CellTox Green Cytotoxicity Assay to monitor cytotoxicity in HepG2 cells - 0 hour (AID 1224882); further: nearly all actives have a fitted effect of over 35% in size
Settings: CellTox Green fluorescence; series mostly up to 76.8 µM; cytotoxicity: at the top concentration
Method in brief: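 HepG2, 600 cells/well premixed w/ CellTox Green; 5 h settle, 37 C/5% CO2; pintool cpd add (DMSO); 37 C, 40 h; fluorescence read at 0, 8, 16, 24, 32, 40 h.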
On the % scale 0 is the no-effect control and ±100 the full control effect.

Row | Compound | cytotoxicity
1 | C[N+](C)(C)CC(O)CCl (configuration not stated) | -14.3% (inactive)
2 | CCNC(=O)/C=C/c1cccc(Br)c1 | 3.73% [at 35.3 µM] (inactive)
3 | BrC/C=C/CBr | -11.8% [at 15.8 µM] (inactive)
4 | O=C(O)c1c(Cl)ccc(Cl)c1Cl | -1.26% (inactive)
5 | CCCCCCCCCCCCCCCCI | -4.1% [at 15.8 µM] (inactive)
6 | COc1ccc(OC)c(NC(=O)CC(C)=O)c1 | -4.94% (inactive)
7 | CN(C)CCOCCN(C)CCO | 0.408% (inactive)
8 | CCCCC/C=C/CC(=O)OC | 3.34% (inactive)
9 | CCCCCCCCCCCCOC(C)=O | 4.48% (inactive)
10 | COc1cc2c3cc1Oc1cc(ccc1O)C[C@@H]1c4c(cc(OC)c(O)c4Oc4ccc(cc4)C[C@@H]3N(C)CC2)CC[N+]1(C)C | -11.5% [at 35.3 µM] (inactive)
11 | O=C(O)CCNC(=O)c1ccccc1 | 0.241% [at 35.3 µM] (inactive)
12 | C=C[Si](C)(C)O[Si](C)(C)C=C | -0.845% (inactive)
13 | Nc1cc(C(=O)O)ccc1Cl | 1.03% (inactive)
14 | NC(=O)C1(N2CCCCC2)CCN(CCCC(=O)c2ccc(F)cc2)CC1 | -3.28% [at 35.3 µM] (inactive)
15 | N#CCCOCCOCCC#N | 0.326% (inactive)
16 | C[C@H](CCC(=O)NCC(=O)O)[C@H]1CC[C@H]2[C@@H]3[C@H](O)C[C@@H]4C[C@H](O)CC[C@]4(C)[C@H]3C[C@H](O)[C@]12C | -1.65% (inactive)
17 | CCS(=O)(=O)CCn1c([N+](=O)[O-])cnc1C | 22.8% [at 35.3 µM] (inactive)
18 | CC(C)(c1ccc(Oc2ccc3c(c2)C(=O)OC3=O)cc1)c1ccc(Oc2ccc3c(c2)C(=O)OC3=O)cc1 | -2.94% (inactive)
19 | C=CCOc1c(Br)cc(Br)cc1Br | -1.16% (inactive)
20 | O=C(O)/C=C/c1ccccc1 | -0.0292% (inactive)
21 | CC1=NN(c2ccc(S(=O)(=O)O)cc2)C(=O)C1N=Nc1ccccc1 (configuration not stated) | 14.5% (inactive)
22 | CCCCC(CC)C(=O)OC(C)C (configuration not stated) | -1.4% (inactive)
